Seven compounds from ChEMBL document CHEMBL1961873, “Compounds: GSK PKIS; Assays: Nanosyn kinase panel” (2012) can be followed below.

One may read the inhibition as the drop in the measured response relative to a control, in per cent.

Assay [1] has as its target Mitogen-activated protein kinase 3 (Homo sapiens) (UniProt P27361). The settings on record: at 1 µM.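 Note: values are mean percent inhibition of MAPK3.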
Assay [2] deals with SRSF protein kinase 3 (Homo sapiens) (UniProt Q9UPE1). The settings on record: at 0.1 µM.
SRSF protein kinase 3 (Homo sapiens), sequence (Q9UPE1 whole entry): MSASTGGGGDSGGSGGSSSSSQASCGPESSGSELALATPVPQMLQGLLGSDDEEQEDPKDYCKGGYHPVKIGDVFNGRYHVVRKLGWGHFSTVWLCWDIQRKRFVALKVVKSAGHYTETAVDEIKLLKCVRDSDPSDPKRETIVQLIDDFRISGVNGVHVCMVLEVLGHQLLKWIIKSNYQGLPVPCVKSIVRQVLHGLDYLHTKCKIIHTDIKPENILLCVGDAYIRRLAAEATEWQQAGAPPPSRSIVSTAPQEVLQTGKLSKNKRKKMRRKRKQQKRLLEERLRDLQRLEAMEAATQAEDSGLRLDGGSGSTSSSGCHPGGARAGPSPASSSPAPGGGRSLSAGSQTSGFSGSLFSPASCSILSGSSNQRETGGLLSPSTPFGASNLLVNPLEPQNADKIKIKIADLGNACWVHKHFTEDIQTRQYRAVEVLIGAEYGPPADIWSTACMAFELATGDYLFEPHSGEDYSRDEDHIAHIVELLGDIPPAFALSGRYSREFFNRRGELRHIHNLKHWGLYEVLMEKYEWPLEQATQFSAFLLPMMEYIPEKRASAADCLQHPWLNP
Assay [3] shares this target. The settings on record: at 1 µM.
The target in assay [4] is Mitogen-activated protein kinase 14 (Homo sapiens) (UniProt Q16539). The settings on record: at 0.1 µM.
Mitogen-activated protein kinase 14 (Homo sapiens), sequence (Q16539 whole entry): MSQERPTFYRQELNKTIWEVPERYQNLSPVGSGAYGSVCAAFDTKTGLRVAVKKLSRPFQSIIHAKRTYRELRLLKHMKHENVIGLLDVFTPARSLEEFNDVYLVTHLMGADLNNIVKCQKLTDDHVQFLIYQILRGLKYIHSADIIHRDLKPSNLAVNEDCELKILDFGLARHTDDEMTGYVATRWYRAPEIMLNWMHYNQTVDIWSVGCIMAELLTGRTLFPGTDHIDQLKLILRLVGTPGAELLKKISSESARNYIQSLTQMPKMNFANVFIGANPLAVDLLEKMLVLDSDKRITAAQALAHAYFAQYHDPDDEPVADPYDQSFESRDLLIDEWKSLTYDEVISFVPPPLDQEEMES
Assay [5] has the same target. The settings on record: at 1 µM.
Assay [6] deals with Mitogen-activated protein kinase 11 (Homo sapiens) (UniProt Q15759). The settings on record: at 0.1 µM.
Mitogen-activated protein kinase 11 (Homo sapiens), sequence (Q15759 whole entry): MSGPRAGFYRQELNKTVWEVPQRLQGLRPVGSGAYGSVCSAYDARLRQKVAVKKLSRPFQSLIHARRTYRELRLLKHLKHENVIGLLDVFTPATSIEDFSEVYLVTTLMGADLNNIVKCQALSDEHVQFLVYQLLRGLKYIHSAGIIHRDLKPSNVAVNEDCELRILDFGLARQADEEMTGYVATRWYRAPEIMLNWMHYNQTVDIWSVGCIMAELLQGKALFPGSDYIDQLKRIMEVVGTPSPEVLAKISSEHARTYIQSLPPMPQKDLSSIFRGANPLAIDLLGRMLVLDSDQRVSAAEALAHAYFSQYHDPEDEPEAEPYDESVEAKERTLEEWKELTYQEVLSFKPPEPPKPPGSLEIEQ
The target is the same in assay [7]. The conditions noted are these: at 1 µM.
Assay [8] concerns the target T1, Mitogen-activated protein kinase 13 (Homo sapiens) (UniProt O15264).
T1 sequence (whole entry): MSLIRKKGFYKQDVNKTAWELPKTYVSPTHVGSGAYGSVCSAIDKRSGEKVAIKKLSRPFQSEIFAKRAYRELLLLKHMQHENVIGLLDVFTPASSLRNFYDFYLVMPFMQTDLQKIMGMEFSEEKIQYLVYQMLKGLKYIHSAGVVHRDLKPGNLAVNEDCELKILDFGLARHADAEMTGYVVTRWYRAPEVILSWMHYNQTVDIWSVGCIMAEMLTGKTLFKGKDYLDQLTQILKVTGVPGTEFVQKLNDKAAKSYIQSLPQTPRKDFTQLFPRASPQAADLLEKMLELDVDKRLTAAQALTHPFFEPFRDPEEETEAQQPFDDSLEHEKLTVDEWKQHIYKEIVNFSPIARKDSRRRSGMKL
The conditions noted are these: at 0.1 µM.

Assay [9] has as its target T1, Mitogen-activated protein kinase 13 (Homo sapiens). The settings on record: at 1 µM.
Assay [10] concerns the target T2, Mitogen-activated protein kinase 12 (Homo sapiens) (UniProt P53778).
T2 sequence (whole entry): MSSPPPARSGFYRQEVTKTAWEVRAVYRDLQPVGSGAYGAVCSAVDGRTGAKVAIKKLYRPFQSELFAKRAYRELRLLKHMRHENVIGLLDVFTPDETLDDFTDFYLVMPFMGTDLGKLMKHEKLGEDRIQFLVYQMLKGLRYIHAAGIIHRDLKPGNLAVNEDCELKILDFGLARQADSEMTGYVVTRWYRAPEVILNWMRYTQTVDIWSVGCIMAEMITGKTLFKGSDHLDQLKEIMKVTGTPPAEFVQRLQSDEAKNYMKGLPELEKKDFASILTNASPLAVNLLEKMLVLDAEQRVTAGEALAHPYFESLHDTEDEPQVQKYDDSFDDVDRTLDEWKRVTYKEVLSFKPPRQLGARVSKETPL
The settings on record: at 0.1 µM.

Assay [11] concerns the target T2, Mitogen-activated protein kinase 12 (Homo sapiens). The conditions noted are these: at 1 µM.
Assay [12] concerns the target SRSF protein kinase 1 (Homo sapiens) (UniProt Q96SB4). The conditions noted are these: at 0.1 µM.
Assay [13] shares this target. The conditions noted are these: at 1 µM.
The target in assay [14] is Phosphatidylinositol 4,5-bisphosphate 3-kinase catalytic subunit alpha isoform (Homo sapiens) (UniProt P42336). The conditions noted are these: at 0.1 µM.
Phosphatidylinositol 4,5-bisphosphate 3-kinase catalytic subunit alpha isoform (Homo sapiens), sequence (P42336 whole entry, canonical isoform): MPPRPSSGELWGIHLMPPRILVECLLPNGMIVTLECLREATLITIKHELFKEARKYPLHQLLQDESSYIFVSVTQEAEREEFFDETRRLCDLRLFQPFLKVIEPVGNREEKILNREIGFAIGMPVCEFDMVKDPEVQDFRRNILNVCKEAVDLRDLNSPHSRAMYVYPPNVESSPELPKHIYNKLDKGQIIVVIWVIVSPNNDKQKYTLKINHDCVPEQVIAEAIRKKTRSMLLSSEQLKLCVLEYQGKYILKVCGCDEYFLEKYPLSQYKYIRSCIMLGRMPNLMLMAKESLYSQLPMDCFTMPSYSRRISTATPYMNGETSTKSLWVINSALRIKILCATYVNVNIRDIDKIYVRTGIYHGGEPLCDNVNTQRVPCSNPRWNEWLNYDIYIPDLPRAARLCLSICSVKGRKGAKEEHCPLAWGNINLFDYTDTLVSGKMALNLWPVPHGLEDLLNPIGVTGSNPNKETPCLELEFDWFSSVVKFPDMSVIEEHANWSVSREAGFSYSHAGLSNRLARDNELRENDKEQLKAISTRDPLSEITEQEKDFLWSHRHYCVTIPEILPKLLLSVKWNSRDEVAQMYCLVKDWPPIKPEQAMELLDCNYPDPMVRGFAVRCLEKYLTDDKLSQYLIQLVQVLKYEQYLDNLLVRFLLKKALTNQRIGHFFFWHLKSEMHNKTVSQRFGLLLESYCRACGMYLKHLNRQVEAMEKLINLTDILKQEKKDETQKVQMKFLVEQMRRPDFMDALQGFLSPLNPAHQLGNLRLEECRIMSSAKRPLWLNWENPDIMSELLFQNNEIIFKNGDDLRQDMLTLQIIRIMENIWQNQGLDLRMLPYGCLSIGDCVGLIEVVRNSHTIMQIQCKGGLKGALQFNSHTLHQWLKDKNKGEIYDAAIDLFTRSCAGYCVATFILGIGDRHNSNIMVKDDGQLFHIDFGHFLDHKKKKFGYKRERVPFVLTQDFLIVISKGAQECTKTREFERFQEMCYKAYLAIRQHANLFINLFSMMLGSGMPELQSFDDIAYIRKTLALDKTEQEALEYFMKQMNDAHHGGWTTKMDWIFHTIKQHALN
Assay [15] shares this target. The conditions noted are these: at 1 µM.
For assay [16], the target named is T3, Phosphatidylinositol 4,5-bisphosphate 3-kinase catalytic subunit delta isoform (Homo sapiens) (UniProt O00329).
T3 sequence (whole entry): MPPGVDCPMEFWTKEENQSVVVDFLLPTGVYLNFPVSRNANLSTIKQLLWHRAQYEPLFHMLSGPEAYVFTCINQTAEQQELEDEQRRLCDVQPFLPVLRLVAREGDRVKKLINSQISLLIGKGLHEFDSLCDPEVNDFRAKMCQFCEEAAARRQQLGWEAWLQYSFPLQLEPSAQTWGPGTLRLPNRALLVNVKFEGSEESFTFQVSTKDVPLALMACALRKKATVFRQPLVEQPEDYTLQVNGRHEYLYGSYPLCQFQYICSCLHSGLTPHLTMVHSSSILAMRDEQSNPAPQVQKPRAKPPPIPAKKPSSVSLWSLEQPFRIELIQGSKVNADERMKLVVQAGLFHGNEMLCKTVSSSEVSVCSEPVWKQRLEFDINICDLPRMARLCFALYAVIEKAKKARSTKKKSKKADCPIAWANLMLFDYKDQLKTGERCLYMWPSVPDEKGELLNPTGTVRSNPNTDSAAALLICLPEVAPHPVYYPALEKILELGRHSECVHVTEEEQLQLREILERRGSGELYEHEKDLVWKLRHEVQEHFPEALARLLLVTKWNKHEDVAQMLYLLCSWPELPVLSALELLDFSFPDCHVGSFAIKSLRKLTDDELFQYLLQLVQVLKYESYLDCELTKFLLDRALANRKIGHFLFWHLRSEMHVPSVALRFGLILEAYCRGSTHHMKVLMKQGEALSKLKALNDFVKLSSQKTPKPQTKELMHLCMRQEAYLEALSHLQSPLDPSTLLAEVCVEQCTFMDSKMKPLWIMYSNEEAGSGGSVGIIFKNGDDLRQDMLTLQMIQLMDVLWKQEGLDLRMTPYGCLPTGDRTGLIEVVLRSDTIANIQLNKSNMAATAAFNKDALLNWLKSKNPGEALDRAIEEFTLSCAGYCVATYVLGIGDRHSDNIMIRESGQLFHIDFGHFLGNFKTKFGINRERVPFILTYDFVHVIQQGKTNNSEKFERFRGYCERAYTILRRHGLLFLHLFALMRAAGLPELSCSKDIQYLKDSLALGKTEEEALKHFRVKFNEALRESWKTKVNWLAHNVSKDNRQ
The conditions noted are these: at 0.1 µM.

Assay [17] deals with T3, Phosphatidylinositol 4,5-bisphosphate 3-kinase catalytic subunit delta isoform (Homo sapiens). The conditions noted are these: at 1 µM.
Assay [18] deals with Phosphatidylinositol 4-kinase beta (Homo sapiens) (UniProt Q9UBF8). The conditions noted are these: at 0.1 µM.
Phosphatidylinositol 4-kinase beta (Homo sapiens), sequence (Q9UBF8 2-816 limits assumed): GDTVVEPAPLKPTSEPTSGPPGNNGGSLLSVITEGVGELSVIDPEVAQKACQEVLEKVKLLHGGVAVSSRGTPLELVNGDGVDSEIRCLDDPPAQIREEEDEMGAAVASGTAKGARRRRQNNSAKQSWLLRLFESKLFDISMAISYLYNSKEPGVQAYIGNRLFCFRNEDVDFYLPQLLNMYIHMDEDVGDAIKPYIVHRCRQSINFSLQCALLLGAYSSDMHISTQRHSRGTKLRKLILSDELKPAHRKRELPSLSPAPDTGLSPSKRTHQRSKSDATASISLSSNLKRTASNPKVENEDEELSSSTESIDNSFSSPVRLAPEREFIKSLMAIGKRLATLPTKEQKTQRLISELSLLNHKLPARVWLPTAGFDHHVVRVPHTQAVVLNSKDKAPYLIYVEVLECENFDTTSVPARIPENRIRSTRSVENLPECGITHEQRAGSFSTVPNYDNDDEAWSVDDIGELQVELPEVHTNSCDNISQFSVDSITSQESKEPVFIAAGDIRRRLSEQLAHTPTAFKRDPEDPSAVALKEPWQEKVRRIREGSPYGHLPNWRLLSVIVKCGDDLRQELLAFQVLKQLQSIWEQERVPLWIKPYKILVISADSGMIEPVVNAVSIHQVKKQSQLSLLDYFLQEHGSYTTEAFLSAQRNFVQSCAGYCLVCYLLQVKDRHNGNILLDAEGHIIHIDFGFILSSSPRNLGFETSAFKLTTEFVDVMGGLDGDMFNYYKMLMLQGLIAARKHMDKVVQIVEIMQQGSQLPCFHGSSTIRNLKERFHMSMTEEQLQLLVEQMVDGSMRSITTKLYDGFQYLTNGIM
The target is the same in assay [19]. The settings on record: at 1 µM.
Assay [20] addresses Sphingosine kinase 1 (Homo sapiens) (UniProt Q9NYA1). The settings on record: at 0.1 µM.

SRSF protein kinase 1 (Homo sapiens), sequence (Q96SB4 whole entry): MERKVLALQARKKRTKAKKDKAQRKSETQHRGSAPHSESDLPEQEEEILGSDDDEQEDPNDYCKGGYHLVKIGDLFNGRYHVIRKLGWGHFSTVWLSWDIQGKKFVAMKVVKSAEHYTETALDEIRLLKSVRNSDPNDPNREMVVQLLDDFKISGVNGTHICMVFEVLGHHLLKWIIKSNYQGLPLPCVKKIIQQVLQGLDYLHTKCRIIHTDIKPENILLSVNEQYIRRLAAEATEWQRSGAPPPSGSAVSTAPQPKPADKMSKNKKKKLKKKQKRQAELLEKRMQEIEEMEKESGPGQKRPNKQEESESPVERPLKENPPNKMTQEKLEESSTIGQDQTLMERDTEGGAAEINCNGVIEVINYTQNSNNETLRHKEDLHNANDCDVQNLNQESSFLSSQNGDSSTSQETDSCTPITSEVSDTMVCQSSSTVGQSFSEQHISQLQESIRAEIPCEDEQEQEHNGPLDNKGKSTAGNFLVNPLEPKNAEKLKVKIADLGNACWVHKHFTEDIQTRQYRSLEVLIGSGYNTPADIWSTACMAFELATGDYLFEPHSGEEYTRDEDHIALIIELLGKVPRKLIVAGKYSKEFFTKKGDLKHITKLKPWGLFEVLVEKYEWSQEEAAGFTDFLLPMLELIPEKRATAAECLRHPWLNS
Mitogen-activated protein kinase 3 (Homo sapiens), sequence (P27361 whole entry): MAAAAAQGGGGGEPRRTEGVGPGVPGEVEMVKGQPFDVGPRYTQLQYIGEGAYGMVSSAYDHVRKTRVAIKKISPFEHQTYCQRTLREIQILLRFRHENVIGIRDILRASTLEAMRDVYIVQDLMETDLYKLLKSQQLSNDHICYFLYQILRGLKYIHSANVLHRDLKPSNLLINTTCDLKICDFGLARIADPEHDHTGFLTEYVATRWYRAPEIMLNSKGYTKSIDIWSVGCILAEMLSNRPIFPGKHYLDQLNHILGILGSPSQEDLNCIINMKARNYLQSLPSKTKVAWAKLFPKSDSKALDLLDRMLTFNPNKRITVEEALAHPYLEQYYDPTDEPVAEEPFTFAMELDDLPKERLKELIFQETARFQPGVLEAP
Sphingosine kinase 1 (Homo sapiens), sequence (Q9NYA1 whole entry): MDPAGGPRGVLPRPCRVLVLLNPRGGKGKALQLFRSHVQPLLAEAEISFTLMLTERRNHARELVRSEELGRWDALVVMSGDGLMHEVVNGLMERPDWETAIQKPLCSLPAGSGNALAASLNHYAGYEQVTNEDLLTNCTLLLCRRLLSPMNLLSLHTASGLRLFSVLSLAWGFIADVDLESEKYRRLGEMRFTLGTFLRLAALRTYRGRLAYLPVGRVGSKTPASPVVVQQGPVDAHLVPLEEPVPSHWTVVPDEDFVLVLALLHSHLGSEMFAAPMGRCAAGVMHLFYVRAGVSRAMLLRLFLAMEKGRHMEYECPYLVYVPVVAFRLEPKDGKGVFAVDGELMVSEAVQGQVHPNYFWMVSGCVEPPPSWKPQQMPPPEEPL

`c1ccc(Nc2ncc(-c3ccccc3)o2)cc1`: the inhibition in assay [1] is 4.13%; in assay [2], -1.27%; in [3], -0.17%; in assay [4], 9.09%; in [5], 11.8%; in assay [6] it was 5.86%. Further, the inhibition in assay [7] is 5.93%; in assay [8], 4.95%; in assay [9], 4.65%; in assay [10], 2.89%; in assay [11] it was 5.26%; in assay [12] it was -2.25%. Moreover, the inhibition in assay [13] is -2.19%; in assay [14], 5.87%; in [15] it was 6.84%; in assay [16], 1.87%; in [17] it was 4.99%; in assay [18] it was 5.07%. Moreover, the inhibition in [19] was -3.06%; in [20] it was 2.26%.

On to `COc1cc(/C=N/Nc2ncnc3c2cnn3C(C)C)ccc1O`, for which the inhibition in [1] was 2.88%; in [2], -2.39%; in [3], -1.29%; in assay [4] it was 1.82%; in assay [5] it was 3.92%; in assay [6], 0.99%. The inhibition in assay [7] was 2.61%; in assay [8], 1.12%; in assay [9], 3.06%; in assay [10] it was 1.85%; in [11], 1.85%; in assay [12], -0.73%. Besides, the inhibition in assay [13] was 1.12%; in assay [14], 19%; in assay [15], 70.5%; in assay [16], 20.9%; in assay [17], 71.3%; in [18], -8.74%. Further, the inhibition in assay [19] worked out at 26.5%; in assay [20], 0.17%.

In the case of `CCn1c(-c2nonc2N)nc2ccc(F)cc21`, the inhibition in [1] was 7.45%; in [2], -2.41%; in assay [3], -1.12%; in assay [4], 5.24%; in assay [5] it was 8.37%; in [6], 7.69%. The inhibition in assay [7] was 9.2%; in [8] it was 2.3%; in [9], 6.26%; in assay [10], 3.81%; in [11], 3.36%; in assay [12], -1.22%. Moreover, the inhibition in [13] was 2.61%; in [14], 4.99%; in assay [15] it was 4.15%; in [16], 3.09%; in assay [17], 2.96%; in [18], -0.18%. Moreover, the inhibition in assay [19] turned out to be 6.29%; in assay [20], 0.88%.

As to `N#Cc1c(NC(=O)c2ccccc2F)sc2c1CCCC2`, the inhibition was -1.26% in assay [1]; -1.34% in assay [2]; -0.38% in assay [3]; -1.85% in assay [4]; -1.18% in assay [5]; 0.63% in assay [6]. Besides, the inhibition is 2.26% in assay [7]; -1.92% in assay [8]; -2.71% in [9]; -1.2% in assay [10]; -0.74% in [11]; -1.54% in assay [12]. For the same compound, the inhibition is -0.64% in assay [13]; -2.15% in [14]; -1.29% in [15]; 1.85% in assay [16]; 2.06% in assay [17]; 0.79% in assay [18]. The inhibition is 2.03% in assay [19] and 0.86% in [20].

Regarding `NC(=O)c1sc(-n2cnc3ccccc32)cc1OCc1ccccc1Br`, the inhibition in assay [1] was 4.22%; in assay [2], -0.27%; in assay [3], -0.72%; in [4] it was 8.45%; in assay [5], 23.1%; in assay [6] it was 1.2%. For the same compound, the inhibition in assay [7] was 4.68%; in assay [8], 4.65%; in assay [9], 5.08%; in [10], 3.45%; in [11] it was 5.59%; in assay [12], -3.49%. Further, the inhibition in [13] was -2.38%; in [14], 4.02%; in [15], 4.31%; in assay [16], 2.31%; in [17], 4.24%; in assay [18], 0.67%. In addition, the results for the inhibition in assay [19] and in [20] were -1.28% and 1.25%, respectively.

For `CCS(=O)(=O)c1ccc(OC)c(Nc2ncc(-c3cccc(OC)c3)o2)c1`, the inhibition was -2.17% in assay [1]; 0.87% in assay [2]; 0.2% in assay [3]; 4.78% in [4]; 7.73% in [5]; 1.06% in assay [6]. Further, the inhibition in [7] was 5.17%; in [8], 1.24%; in assay [9], 4.76%; in assay [10], -4.79%; in assay [11], 2.08%; in [12] it was -1.9%. The inhibition in [13] is -1.28%; in [14], 1.81%; in assay [15], 2%; in [16] it was 3.48%; in assay [17] it was 3.98%; in assay [18], 3.39%. Besides, the inhibition was -0.15% in assay [19] and -0.07% in assay [20].

With `Cc1ccc2c(-c3ccnc(Nc4ccc5c(c4)OCCO5)n3)c(-c3ccc(C(F)(F)F)cc3)nn2n1`, the inhibition in assay [1] is 3.87%; in assay [2] it was -2.01%; in [3] it was -1.1%; in assay [4], 3.33%; in assay [5] it was 23.2%; in [6], 1.91%. Further, the inhibition is 5.75% in assay [7]; 0.71% in assay [8]; -1.27% in assay [9]; 0.73% in assay [10]; 0.43% in [11]; -1.35% in assay [12]. Further, the inhibition in assay [13] is -3.21%; in assay [14] it was -1.09%; in [15], -0.65%; in [16], 0.68%; in assay [17], 0.76%; in [18] it was 6.55%. Further, the figures for the inhibition in assay [19] and in assay [20] were -2.49% and 0%, respectively.
